The experiment deals with primary human hepatic stellate cells (donor 1). The experiment in a line: scaled lipid accumulation score (0 = DMSO-like, 1 = nortriptyline-like); higher = stronger HSC inactivation (lipid re-accumulation), active = hit call of the paper. The conditions noted are these: 48 h.
Where [1] appears, read: library stock concentration: 10 mM.
Setting [2] is: library stock concentration: 80 uM.
Where [3] appears, read: library stock concentration: 400 uM.
The mark [4] stands for this setting: library stock concentration: 2 mM.
[5] abbreviates: library stock concentration: 1 mM.
Setting [6] is: library stock concentration: 3.33 mM.

Several values for one entry are separate records, joined by “and”; a condition that tells them apart may be missing. Identical values can stand only once. Counter-ions that a name gives are not always drawn. The whole screen tested about 5,800 compounds, of which about 620 (11%) showed activity. Shown is part of a subset that was picked to be rich in actives. Unmarked numbers belong to inactive results.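 How the source made its calls: active = score above a cut-off or among the top three wells of a plate; in these data no inactive exceeds 0.85.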

For `CCCCCCCCCCCCCCCC(=O)C1=C(O)[C@@H](CO)OC1=O`, the “scaled lipid accumulation score” value (library stock concentration: 13.6 mM) is no more than -0.012.
As for `CC1(C)[C@H]2CC[C@]1(CS(=O)(=O)O)C(=O)C2=Cc1ccc(C=C2C(=O)[C@@]3(CS(=O)(=O)O)CC[C@@H]2C3(C)C)cc1`, the “scaled lipid accumulation score” value under setting [1] is no more than 0.
In the case of `O=C1NC(=O)/C(=C\c2cccc(C(F)(F)F)c2)S1` [PIM12 kinase inhibitor V], the “scaled lipid accumulation score” value was no more than -0.001 under setting [2], no more than -0.001 under setting [3], no more than -0.001 under setting [4] and 0.011 under setting [1].
As to `CCCCCC(=O)CC[C@@H]1[C@@H](CCCCCCC(=O)O)[C@@H](O)C[C@H]1O` [13,14-dihydro-15-keto Prostaglandin F1.alpha.], under setting [5], the “scaled lipid accumulation score” value was no more than 0.
Regarding `O=[N+]([O-])c1cc(Cl)ccc1S(=O)(=O)N1CCN(Cc2ccccc2)CC1`, the “scaled lipid accumulation score” value under setting [1] was 0.048.
Same read-out and setting: next, `CN(C)c1cnccn1`: no more than 0.
For `CCCCC[C@](C)(O)/C=C/[C@H]1[C@H](O)CC(=O)[C@@H]1C/C=C\CCCC(=O)O` [15(S)-15-methyl Prostaglandin E2], under setting [5], the “scaled lipid accumulation score” value is no more than 0.
As to `N#Cc1ccc2[nH]c(O)c(-c3ccc(CN4CCOCC4)cn3)c2c1`, the “scaled lipid accumulation score” value was 0.477 under setting [6] and 0.769 under setting [1].
Regarding `CCc1cc2c(cc1N1CCC(N3CCOCC3)CC1)C(C)(C)c1[nH]c3cc(C#N)ccc3c1C2=O` [listing 1 of 2 here], the “scaled lipid accumulation score” value under setting [1] is 1.17 (active).
Turning to `CCc1cc2c(cc1N1CCC(N3CCOCC3)CC1)C(C)(C)c1[nH]c3cc(C#N)ccc3c1C2=O` [listing 2 of 2 here], the “scaled lipid accumulation score” value is, setting by setting: under setting [2], no more than -0.016; under setting [3], no more than -0.016; under setting [4], 0.126.
Consider `CC#CCOC(=O)C1=CCCN(C)C1` [Arecaidine but-2-ynyl ester tosylate], for which the “scaled lipid accumulation score” value under setting [1] was no more than 0.
On to `CCOC(=O)[C@H](CCc1ccccc1)N[C@@H](C)C(=O)N1Cc2cc(OC)c(OC)cc2C[C@H]1C(=O)O` [Moexipril HCl], for which the “scaled lipid accumulation score” value runs as follows: under setting [6], no more than 0; under setting [1], no more than 0.
For `CCOC(=O)[C@H](CCc1ccccc1)N[C@@H](C)C(=O)N1Cc2cc(OC)c(OC)cc2C[C@H]1C(=O)O` [Moexipril hydrochloride], under setting [1], the “scaled lipid accumulation score” value is 0.011.
Turning to `CO[C@H]1C[C@H](O[C@H]2[C@H](C)[C@@H](O[C@@H]3O[C@H](C)C[C@H](N(C)C)[C@H]3O)[C@@H](C)C[C@@]3(CO3)C(=O)[C@H](C)[C@@H](O)[C@@H](C)[C@@H](C)OC(=O)[C@@H]2C)O[C@@H](C)[C@@H]1O` [Oleandomycin phosphate], the “scaled lipid accumulation score” value is no more than 0. Further, the “scaled lipid accumulation score” value under setting [1] is no more than 0.
As to `CCCCCCCCCCCCCCCCOC[C@H](COP(=O)([O-])OCC[N+](C)(C)C)SC(=O)CCCCCC` [Heptanoyl thio-PC], the “scaled lipid accumulation score” value under setting [5] is 0.071.
`Cn1cc(C2=C(c3ccc(Cl)cc3Cl)C(=O)NC2=O)c2ccccc21` [listing 1 of 5 here]: the “scaled lipid accumulation score” value under setting [2] was 0.035; the “scaled lipid accumulation score” value under setting [3] is ≤ -0.009 and 0.379; the “scaled lipid accumulation score” value under setting [4] was 0.225; the “scaled lipid accumulation score” value under setting [6] is 0.555; the “scaled lipid accumulation score” value under setting [1] was 0.564.
As to `Cn1cc(C2=C(c3ccc(Cl)cc3Cl)C(=O)NC2=O)c2ccccc21` [listing 2 of 5 here], under setting [1], the “scaled lipid accumulation score” value is 1.03 (active).
For the compound `Cn1cc(C2=C(c3cn(CCCSC(=N)N)c4ccccc34)C(=O)NC2=O)c2ccccc21` [Ro 31-8220 Mesylate], the “scaled lipid accumulation score” value by setting is: under setting [6], no more than -0.009; under setting [1], 0.514.
As for `Cn1cc(C2=C(c3c4n(c5ccccc35)CCC(CN)C4)C(=O)NC2=O)c2ccccc21` (centres undefined) [Bisindoylmaleimide X HCl salt (Ro 31-8425) (0.4 mM)], the “scaled lipid accumulation score” value under setting [3] was 0.132.
For `Cn1cc(C2=C(c3c4n(c5ccccc35)CCC(CN)C4)C(=O)NC2=O)c2ccccc21` (centres undefined) [Bisindoylmaleimide X HCl salt (Ro 31-8425) (2 mM)], the “scaled lipid accumulation score” value under setting [4] is no more than 0.
For `CCCCn1c2ccc(O)cc2c2c3c(c(-c4ccccc4Cl)cc21)C(=O)NC3=O` [Wee1 Inhibitor II], the “scaled lipid accumulation score” value under setting [6] was no more than 0.
Same read-out and setting: as for `NCCCn1cc(C2=C(c3c[nH]c4ccccc34)C(=O)NC2=O)c2ccccc21` [Bisindolylmaleimide III, Hydrochloride], the figure is no more than 0.
Regarding `Cn1cc(C2=C(c3cn(CCCSC(=N)N)c4ccccc34)C(=O)NC2=O)c2ccccc21` [Ro 31-8220 mesylate], the “scaled lipid accumulation score” value under setting [1] was no more than -0.001.
For `Cn1cc(C2=C(c3cn(CCCSC(=N)N)c4ccccc34)C(=O)NC2=O)c2ccccc21` [Bisindolylmaleimide IX (mesylate)], the “scaled lipid accumulation score” value under setting [5] was no more than 0.
As for `Cn1cc(C2=C(c3c4n(c5ccccc35)CCC(CN)C4)C(=O)NC2=O)c2ccccc21` (centres undefined) [Bisindoylmaleimide X  HCl salt (Ro 31-8425) (10 mM)], under setting [1], the “scaled lipid accumulation score” value is no more than -0.005.
In the case of `Cn1cc(C2=C(c3cn(CCCSC(=N)N)c4ccccc34)C(=O)NC2=O)c2ccccc21`, the “scaled lipid accumulation score” value reads like this: under setting [2], 0.068; under setting [3], 0.267; under setting [4], no more than 0; under setting [6], no more than 0; under setting [1], 0.848; (library stock concentration: 10.9 mM) 0.832.
As to `Cn1cc(C2=C(c3ccc(Cl)cc3Cl)C(=O)NC2=O)c2ccccc21` [listing 3 of 5 here], under setting [1], the “scaled lipid accumulation score” value was 1.22 (active).
Regarding `Cn1cc(/C=C2\C(=O)Nc3cccnc32)c2ccccc21`, the “scaled lipid accumulation score” value under setting [3] was no more than -0.005; the “scaled lipid accumulation score” value under setting [4] was 0.002; the “scaled lipid accumulation score” value under setting [1] was ≤ -0.001 and ≤ -0.005.
With `Cn1cc(C2=C(c3ccc(Cl)cc3Cl)C(=O)NC2=O)c2ccccc21` [listing 4 of 5 here], under setting [1], the “scaled lipid accumulation score” value was 1.37 (active).
Consider `Cn1cc(C2=C(c3cn(CCCN)c4ccccc34)C(=O)NC2=O)c2ccccc21` [Bisindolylmaleimide VIII (acetate)], for which, under setting [5], the “scaled lipid accumulation score” value is no more than 0.
Turning to `Cn1cc(C2=C(c3ccc(Cl)cc3Cl)C(=O)NC2=O)c2ccccc21` [listing 5 of 5 here], the “scaled lipid accumulation score” value was 1.13 (active) under setting [4] and 1.17 (active) under setting [1].
With `O=C1NC(=O)C(c2cn(CCCO)c3ncccc23)=C1c1cnccn1` [GSK-3b Inhibitor XI], the “scaled lipid accumulation score” value under setting [6] was 0.065.
Take `CCCCCCCCCCCCCCCC(=O)OCC` [Palmitic Acid ethyl ester]: the “scaled lipid accumulation score” value under setting [5] is no more than 0.
For the compound `C[N+]1(C)C[C@H](O)C[C@H]1C(=O)[O-]` [Betonicine], the “scaled lipid accumulation score” value is no more than 0.
For the compound `CCCCC[C@H](O)/C=C/[C@H]1CCC(=O)[C@@H]1C/C=C\CCCC(=O)O` [11-deoxy Prostaglandin E2], the “scaled lipid accumulation score” value under setting [5] was 0.072.
As for `CC[C@H](CO)Nc1nc(NCc2ccccc2O)c2ncn(C(C)C)c2n1` [Olomoucine II], the “scaled lipid accumulation score” value under setting [6] was 0.299.
Regarding `NC1=N[C@@]2(c3cc(NC(=O)c4ccc(F)cn4)ccc3F)COC[C@H]2CS1`, the “scaled lipid accumulation score” value runs as follows: under setting [6], 0.012; under setting [1], 0.209.
Regarding `C[C@]12CCC(=O)C=C1CC[C@@H]1[C@@H]2[C@@H](O)C[C@@]2(C)[C@H]1CC[C@]2(O)C(=O)COP(=O)(O)O` [Hydrocortisone phosphate triethylamine], for the setting “library stock concentration: 3.1 mM”, the “scaled lipid accumulation score” value is no more than -0.001.
Turning to `CCOc1nc2cccc(C(=O)O)c2n1Cc1ccc(-c2ccccc2-c2noc(=O)[nH]2)cc1` [Azilsartan], the “scaled lipid accumulation score” value was no more than 0 under setting [6] and no more than 0 under setting [1].
As to `CCCCC[C@H](O)/C=C/[C@H]1C(=O)C[C@H](O)[C@@H]1C/C=C/CCCC(=O)O` [5-trans Prostaglandin D2], the “scaled lipid accumulation score” value under setting [5] was no more than 0.
With `COC(=O)C1=C(C)NC(C)=C(C(=O)OCCCN2CCC(c3ccccc3)(c3ccccc3)CC2)[C@@H]1c1cccc([N+](=O)[O-])c1` [(R)-(-)-Niguldipine hydrochloride], the “scaled lipid accumulation score” value under setting [1] is no more than -0.006.
As for `C=C1C(=O)O[C@@H]2/C=C(\C)CC/C=C(\C)CC[C@@H]12` [Costunolide], the “scaled lipid accumulation score” value was no more than 0 under setting [6]; 0.163 and ≤ -0.001 under setting [1].
In the case of `C=C1C(=O)OC2CC1C(OC(C)=O)C/C(C)=C/CC/C(C)=C/CC[C@]2(C)O` (some centres undefined) [Crassin acetate], the “scaled lipid accumulation score” value under setting [1] is 1.04 (active).
For the compound `C=C1C(=O)O[C@H]2[C@H]1CC/C(C)=C/CC[C@@]1(C)O[C@@H]21` [(-)-Parthenolide], the “scaled lipid accumulation score” value reads like this: under setting [6], 0.099; under setting [1], 0.534.
`C=C1C(=O)O[C@H]2[C@H]1CC/C(C)=C/CC[C@@]1(C)O[C@@H]21` [Parthenolide]: the “scaled lipid accumulation score” value is 0.539. Also, under setting [1], the “scaled lipid accumulation score” value is 0.317 and 0.269. Further, the “scaled lipid accumulation score” value (library stock concentration: 20.1 mM) is 0.417.
As for `CCCCCCCC/C=C\CCCCCCCCOC[C@H](COP(=O)([O-])OCC[N+](C)(C)C)OC(C)=O`, the “scaled lipid accumulation score” value under setting [5] was no more than -0.018.
With `CC(=O)NCC(=O)N[C@H](CCC(=O)O)C(=O)O` [N-Acetylglycyl-D-glutamic acid], the “scaled lipid accumulation score” value under setting [1] was no more than 0.
Still for that read-out and setting: as for `CN(C)CCCN1c2ccccc2CCc2ccc(Cl)cc21.Cl` [Clomipramine hydrochloride] [listing 1 of 3 here], the figure is 1.31 (active); as for `CN(C)CCCN1c2ccccc2CCc2ccccc21`, 0.493.
The same measure, in the same setting: next, `CN(CCCN1c2ccccc2CCc2ccccc21)CC(=O)c1ccc(Cl)cc1`: 0.191.
In the case of `CN(C)CCCN1c2ccccc2CCc2ccc(Cl)cc21.Cl` [Clomipramine hydrochloride] [listing 2 of 3 here], the “scaled lipid accumulation score” value was 0.968 (active).
For `CN(C)CCCN1c2ccccc2CCc2ccc(Cl)cc21`, the “scaled lipid accumulation score” value under setting [1] is 0.755.
Still for that read-out and setting: as for `CN(C)CCCN1c2ccccc2CCc2ccccc21.Cl` [Imipramine hydrochloride], the figure is 1.1 (active).
With `CN(C)CCCN1c2ccccc2CCc2ccc(Cl)cc21` [Clomipramine hydrochloride], under “library stock concentration: 5.7 mM”, the “scaled lipid accumulation score” value is 0.836.
Take `CN(C)CCCN1c2ccccc2CCc2ccccc21` [Imipramine HCl]: the “scaled lipid accumulation score” value (library stock concentration: 7.1 mM) was 0.618.
`CN(C)CCCN1c2ccccc2CCc2ccc(Cl)cc21` [Clomipramine HCl]: under setting [6], the “scaled lipid accumulation score” value is 0.402.
With `CN(CCCN1c2ccccc2CCc2ccccc21)CC(=O)c1ccc(Cl)cc1` [Lofepramine], under setting [1], the “scaled lipid accumulation score” value was 0.323.
As for `CN(C)CCN1C(=O)c2ccccc2N(C)c2ccccc21` [Dibenzepine HCl], the “scaled lipid accumulation score” value (library stock concentration: 6.8 mM) is no more than 0.
On to `CN(C)CCCN1c2ccccc2CCc2ccc(Cl)cc21.Cl` [Clomipramine hydrochloride] [listing 3 of 3 here], for which the “scaled lipid accumulation score” value under setting [1] was 1.01 (active).
`CN(C)CCCN1c2ccccc2CCc2ccccc21` [Imipramine hydrochloride]: the “scaled lipid accumulation score” value is 0.652. Besides, the “scaled lipid accumulation score” value (library stock concentration: 6.3 mM) is 0.714. The “scaled lipid accumulation score” value under setting [1] was 0.59.

The values above are taken from the supplement of paper PMC9135407.
